PMC5540273 (PLoS ONE, 2017)

System: FYN
Details: concentration: 1 μM, replicates: in singlicate; n = 1
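Note: KINOMEscan kinase panel screen.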

SMILES	%Inh [%]
Nc1ncc(-c2cccnc2)c2scc(-c3ccc4c(c3)CCN4C(=O)Cc3ccccc3)c12 [GSK683281]	32
c1ccc(Oc2ccc(Nc3ccnc4cc(-c5ccc(CNCCN6CCOCC6)o5)ccc34)cc2)nc1 [GW567145]	57
Cl.Cl.NCC(NCc1ccc(-c2ccnc3[nH]ccc23)s1)c1ccccc1 (stereo not shown) [GSK1321565]	0
CCn1c(-c2nonc2N)nc2c(C#CC(C)(C)O)nc(OC[C@H](N)c3ccccc3)cc21 [GSK943949]	0
O=C(Nc1cccc(-c2nn3ncccc3c2-c2ccnc(Nc3ccccc3)n2)c1)c1c(F)cccc1F [GSK198271]	85
CCS(=O)(=O)c1ccc(OC)c(Nc2nccc(-c3c(-c4cccc(NC(=O)c5c(F)cccc5F)c4)nn4ncccc34)n2)c1 [GSK326180]	53
C[C@@H](Oc1cc(-n2cnc3cc(-c4ccnc(NCCS(C)(=O)=O)c4)ccc32)sc1C(N)=O)c1ccccc1Cl [GSK907232]	14
Oc1cc(Nc2ccnc3cc(I)ccc23)ccc1F [GW552771]	62
Nc1ncc(-c2ccc3nccc(-c4ccncc4)c3c2)cc1S(=O)(=O)N1CCOCC1 [GSK1627798]	14
Cl.Cl.NCC(C(=O)Nc1cc(Br)c(-c2ccnc3[nH]ccc23)s1)c1ccccc1 (stereo not shown) [GSK1269851]	30
COc1ccc(Nc2nccc(N3CCC(NC(=O)Nc4cccc(OC)c4)C3)n2)cc1 (stereo not shown) [GSK1379742]	0
Cc1cccc(NC(=O)Nc2ccc(Oc3ncnc4ccn(C)c34)cc2)c1	0
O=C(Nc1ccccc1F)NC1CCN(c2ccnc(Nc3ccc(F)cc3)n2)CC1 [GSK1379800]	8
COc1cccc(C2=C(Nc3ccc(Cl)c(C(=O)O)c3)C(=O)NC2=O)c1 [SB-390769]	17
O=c1[nH]cc(-c2ccc(N3CCOCC3)cc2)c2sc(-c3cn[nH]c3)cc12 [GSK2276055]	31
COc1ccc(Nc2nccc(NCCNC(=O)c3cc4ccccc4s3)n2)cc1 [GSK1379896]	33
O=C(Nc1cccc(-c2nn3ccccc3c2-c2ccnc(Nc3cccc(C(F)(F)F)c3)n2)c1)c1c(F)cccc1F [GSK292658]	56
COc1cccc(-c2ccc3c(NC(=O)C4CC4)n[nH]c3n2)c1 [SB-710903]	0
Cc1cccc(Nc2nc(N[C@H]3CCNC3)ncc2C(N)=O)c1.Cl [GSK2197149]	43

SMILES	%Inh [%]
Fc1ccc(-c2ncn(C3CCNCC3)c2-c2ccnc(Oc3ccc(-c4ccccc4)cc3)n2)cc1 [SB-245391]	20
O=C(NC1CCN(c2ccnc(Nc3ccc(F)cc3)n2)C1)c1cc2ccccc2s1 (stereo not shown) [GSK1379716]	26
COc1cccc(C(=O)Nc2cccc(Oc3ccc4nc(NC(=O)C5CC5)cn4n3)c2)c1	84
Cl.NC(=O)c1cccc(Nc2nccc(Nc3ccc(Oc4c(Cl)cccc4Cl)c(Cl)c3)n2)c1 [GW659009]	66
O=C(Nc1n[nH]c2cc(-c3ccoc3)ccc12)C1CC1 [SB-738481]	0
Cl.c1ccc(-c2ccc3c(Nc4ccc5[nH]ccc5c4)ccnc3c2)nc1 [GW440138]	46
COc1ccc(-c2coc3ccc(-c4nnc(SCc5ccc(OC)c(C(F)(F)F)c5)o4)cc23)cc1	3
COc1cc2c(cc1OCCN1CCNCC1)ncc1c3ccc(C#N)cc3[nH]c21	3
CN(c1ccc(NC(=O)Nc2cc(C(F)(F)F)ccc2F)cc1)c1ccnc(Nc2ccc(S(N)(=O)=O)cc2)n1 [GW809893]	83
Cn1cc(-c2ccc3c(c2)CCN3C(=O)Cc2cccc(F)c2)c2c(N)ncnc21 [GSK2603358]	0
CN(C)Cc1ccc(-c2ccc3c(Nc4ccc(Oc5ccccn5)cc4)ccnc3c2)o1 [GW567148]	71
c1ccc(-c2n[nH]cc2Nc2ccnc3ccccc23)nc1 [GW694077]	36
COc1ccc(CNC(=O)NC2CCN(c3ccnc(Nc4ccc(F)cc4)n3)CC2)cc1 [GSK1379788]	8
COc1cc(Nc2nccc(-c3c(-c4cccc(NC(=O)c5c(F)cccc5F)c4)nn4ncccc34)n2)cc(OC)c1OC [GSK327238]	97.5
CCCCc1nn2ncccc2c1-c1ccnc(Nc2ccc(N3CCN(C)CC3)cc2)n1 [GW684941]	58
CC(C)c1nc(-c2cccc(NS(=O)(=O)c3c(F)cccc3F)c2F)c(-c2ccnc(Nc3ccc(N4CCOCC4)nc3)n2)s1 [GSK2008607]	98.2
NCCCC(NC(=O)c1cc(Br)c(-c2ccnc3[nH]ccc23)s1)c1ccccc1.O=C(O)C(F)(F)F.O=C(O)C(F)(F)F (stereo not shown) [GSK1287544]	2
CN(C)S(=O)(=O)c1cc(-c2ccc3nccc(-c4cccc(S(N)(=O)=O)c4)c3c2)cnc1N [GSK1669921]	28
